# “And” between values parts separate entries of the source, which are not always exact repeats. Equal entries are not always repeated. Compounds without any hit were thinned out: in the full panel of roughly 83,000, 20% have a hit.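 A percent growth of 40 corresponds to 60% growth inhibition; 0 means no net growth; -100 means all cells died. Active threshold: below 10.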 The source holds several records for some structures; these can differ, active in one and inactive in another. The source made the active and inactive calls.
# Key:
# Experiment in all cases: NCI-60 one-dose screen, 48 h (100 = growth as untreated, 0 = no growth, -100 = all killed)
# Conditions in all cases: 10 µM unless noted
# SR leukemia = tested on: SR leukemia
# RPMI-8226 leukemia = tested on: RPMI-8226 leukemia
# OVCAR-8 ovarian = tested on: OVCAR-8 ovarian
# OVCAR-5 ovarian = tested on: OVCAR-5 ovarian
# OVCAR-4 ovarian = tested on: OVCAR-4 ovarian
# SK-OV-3 ovarian = tested on: SK-OV-3 ovarian
# IGROV1 ovarian = tested on: IGROV1 ovarian
# OVCAR-3 ovarian = tested on: OVCAR-3 ovarian
# NCI/ADR-RES ovarian = tested on: NCI/ADR-RES ovarian
# HS 578T breast = tested on: HS 578T breast
Compound,growth (SR leukemia),growth (RPMI-8226 leukemia),growth (OVCAR-8 ovarian),growth (OVCAR-5 ovarian),growth (OVCAR-4 ovarian),growth (SK-OV-3 ovarian),growth (IGROV1 ovarian),growth (OVCAR-3 ovarian),growth (NCI/ADR-RES ovarian),growth (HS 578T breast)
COC(=O)C(=[N+]=[N-])C(=O)c1ccc([N+](=O)[O-])o1,58.4% (inactive),78.8% (inactive),82% (inactive),110% (inactive),106% (inactive),97.2% (inactive),97.6% (inactive),88.3% (inactive),93.1% (inactive),–
S=C(SSC(=S)N1CCOCC1)N1CCOCC1,31.4% (inactive),76.9% (inactive),96.8% (inactive),106% (inactive),65.7% (inactive),102% (inactive),29.1% (inactive),–,106% (inactive),97.7% (inactive)
O=C1c2ccccc2Cc2cccc(Cl)c21,64.1% (inactive),106% (inactive),108% (inactive),93.9% (inactive),108% (inactive),98% (inactive),88.7% (inactive),–,96% (inactive),112% (inactive)
O=[N+]([O-])CC(O)c1ccccc1 (centres undefined),88.2% (inactive),89.7% (inactive),97.7% (inactive),95.7% (inactive),93.8% (inactive),118% (inactive),112% (inactive),–,101% (inactive),125% (inactive)
CC(C)(C)c1ccc(O)c(-c2ccccc2)c1,57.7% (inactive),97.1% (inactive),107% (inactive),111% (inactive),127% (inactive),114% (inactive),108% (inactive),111% (inactive),106% (inactive),–
O=C1C=Cc2ccccc2/C1=C/c1nc(-c2ccccc2)oc1O,91.1% (inactive),104% (inactive),94.7% (inactive),97.2% (inactive),85.2% (inactive),86.6% (inactive),71.8% (inactive),–,85.7% (inactive),102% (inactive)
CN1CCC(c2ccccc2)(c2ccccc2)C(=O)C1,78.2% (inactive),41.7% (inactive),95.9% (inactive),86.8% (inactive),57% (inactive),103% (inactive),89.8% (inactive),68.7% (inactive),73.9% (inactive),–
Cc1cc(Br)c2nsnc2c1[N+](=O)[O-],19.2% (inactive),23.9% (inactive),52.8% (inactive),72.8% (inactive),47.7% (inactive),91.3% (inactive),27.4% (inactive),–,50.5% (inactive),47% (inactive)
CC1=CC(=O)C=CC1(C)C(Cl)(Cl)Cl (centres undefined),94.2% (inactive),104% (inactive),90.3% (inactive),101% (inactive),114% (inactive),94.3% (inactive),100% (inactive),116% (inactive),102% (inactive),–
OC(c1cc(-c2ccc(C(F)(F)F)cc2)nc(C(F)(F)F)c1)C1CCCCN1 (centres undefined),-37.6% (active) and -57.5% (active) and -38.9% (active),-35.4% (active) and -61.4% (active) and -21% (active),-57.7% (active) and -54.5% (active) and -34.4% (active),30.4% (inactive) and -33.3% (active) and 61% (inactive),-6.94% (active) and -29.6% (active) and 39.1% (inactive),24.4% (inactive) and 39.9% (inactive) and 86.2% (inactive),-25.6% (active) and -92.4% (active) and 30.5% (inactive),–,-31.5% (active) and -50% (active) and 25% (inactive),-3.8% (active) and -53.8% (active) and 48.9% (inactive)
CC(C)(C)CC(C)(C)c1ccc(OCCOCCSC(=N)N)cc1,-24.4% (active),-43.6% (active),58.5% (inactive),73.6% (inactive),33% (inactive),55.9% (inactive),54.9% (inactive),25.3% (inactive),45.5% (inactive),–
O=C1C=C(Cl)C(=O)c2ccccc21,94.7% (inactive),84.7% (inactive),91.6% (inactive),113% (inactive),92.5% (inactive),94.7% (inactive),92.3% (inactive),–,102% (inactive),111% (inactive)
CCCOS(=O)(=O)c1ccccc1,108% (inactive),71.2% (inactive),104% (inactive),93% (inactive),123% (inactive),91.9% (inactive),104% (inactive),–,110% (inactive),126% (inactive)
COC(=O)c1cc([N+](=O)[O-])cc([N+](=O)[O-])c1Cl,30.9% (inactive),87.1% (inactive),76.1% (inactive),97.9% (inactive),61% (inactive),102% (inactive),95.7% (inactive),-44.7% (active),99.1% (inactive),–
O=C1C(=O)c2cc([N+](=O)[O-])ccc2-c2ccccc21,-7.48% (active),-42.1% (active),-58.6% (active),-79.2% (active),-97.6% (active),55.7% (inactive),-72.5% (active),-94% (active),-74.2% (active),–
CCCCCCCCCCCCSC(=N)N,-32.1% (active),-42.2% (active),-60.6% (active),37.4% (inactive),33.1% (inactive),79% (inactive),-15.2% (active),14.4% (inactive),35.6% (inactive),–

Compound,growth (SR leukemia),growth (RPMI-8226 leukemia),growth (OVCAR-8 ovarian),growth (OVCAR-5 ovarian),growth (OVCAR-4 ovarian),growth (SK-OV-3 ovarian),growth (IGROV1 ovarian),growth (OVCAR-3 ovarian),growth (NCI/ADR-RES ovarian),growth (HS 578T breast)
Cc1cc(C(=C2C=CC(=Nc3ccccc3)C=C2)c2ccc(Nc3ccccc3)cc2)ccc1N,9.34% (active),4.29% (active),-59.3% (active),-60% (active),-74.2% (active),-64.8% (active),-26.9% (active),-93.7% (active),-46.7% (active),–
c1csc(-c2[nH]nc3c2CCc2ccccc2-3)c1,105% (inactive),81.3% (inactive),99.1% (inactive),24.1% (inactive),48.5% (inactive),98.1% (inactive),67.2% (inactive),28.1% (inactive),98.7% (inactive),–
CCCCCCCCCCCCCCCC[N+]1(C)CCCC1c1cccnc1 (centres undefined),42.7% (inactive),21% (inactive),38.4% (inactive),48.4% (inactive),47.1% (inactive),60.5% (inactive),42.3% (inactive),38.3% (inactive),87.8% (inactive),–
CCCCC(C=O)(C=C=C(C)C)CC (centres undefined),108% (inactive),98% (inactive),98.5% (inactive),98.3% (inactive),96.5% (inactive),98% (inactive),110% (inactive),107% (inactive),106% (inactive),–
CCCCCCCCCCCCCCCCCC1=NCCCN1CCO,95.6% (inactive),103% (inactive),101% (inactive),98.5% (inactive),112% (inactive),97.6% (inactive),105% (inactive),114% (inactive),105% (inactive),–
CN(C)CCN(C)CC(C)(C)C(=O)/C=C/c1ccc(Cl)c(Cl)c1,-25.9% [100 µM] (active),-30.6% [100 µM] (active),-86.5% [100 µM] (active),-93.4% [100 µM] (active),-98.5% [100 µM] (active),-97.7% [100 µM] (active),-92.2% [100 µM] (active),-98.4% [100 µM] (active),-47.2% [100 µM] (active),–
CCC(C)(O)Cc1ccc(Cl)cc1 (centres undefined),101% (inactive),105% (inactive),108% (inactive),111% (inactive),103% (inactive),103% (inactive),114% (inactive),114% (inactive),111% (inactive),–
COc1cc(-c2ccc(-[n+]3nc(-c4ccc([N+](=O)[O-])cc4)nn3-c3ccc([N+](=O)[O-])cc3)c(OC)c2)ccc1-[n+]1nc(-c2ccc([N+](=O)[O-])cc2)nn1-c1ccc([N+](=O)[O-])cc1,40.2% (inactive),27.6% (inactive),30.5% (inactive),59.7% (inactive),53.9% (inactive),47.1% (inactive),24.5% (inactive),32% (inactive),73.4% (inactive),–
O=C(Nc1cccc(C(F)(F)F)c1)Oc1ccc(Cl)c2cccnc12,-1.87% (active),-37.9% (active),-11.1% (active),87.7% (inactive),-0.489% (active),95.8% (inactive),5.79% (active),–,4.64% (active),17.4% (inactive)
N#CC(=C1SCS1)[N+](=O)[O-],7.48% (active),32% (inactive),18.9% (inactive),47% (inactive),42.6% (inactive),55% (inactive),24.5% (inactive),8.46% (active),20.2% (inactive),–
OC(c1cc2ccc(C(F)(F)F)cc2c2cc(C(F)(F)F)ccc12)C1CCCCN1 (centres undefined),-84.7% (active),-54.5% (active),-63.8% (active),-99% (active),-100% (active),-100% (active),-83.9% (active),–,-84.6% (active),-44.2% (active)
C/C(=N\NC(=S)N1CC2CCC(CC2)C1)c1ccccn1,-10.1% (active),-6.26% (active),18.2% (inactive),24.5% (inactive),-41.2% (active),18.9% (inactive),5.07% (active),–,12.6% (inactive),16.3% (inactive)
CCOC(=O)c1cc(CC)sc1NC(=O)CC(C)=O,35.1% (inactive),37.4% (inactive),43% (inactive),96.7% (inactive),43.3% (inactive),84.6% (inactive),59.7% (inactive),65.3% (inactive),40% (inactive),–
O=C(/C(Cl)=N/O)c1ccc(-c2ccccc2)cc1,-24% (active),85.2% (inactive),97.8% (inactive),109% (inactive),112% (inactive),99.5% (inactive),71.8% (inactive),–,99.9% (inactive),110% (inactive)
O=C(c1ccccc1)C(O)C(Br)(CBr)c1ccccc1 (centres undefined),59.3% (inactive),73.6% (inactive),93.2% (inactive),99.6% (inactive),90.8% (inactive),114% (inactive),90.9% (inactive),89.7% (inactive),91.6% (inactive),–
